Results on 40 compounds are retold here after PubChem BioAssay (Tox21).

SMILES strings stand for the structures. Records with an inconclusive call do not appear. A call without a number means that no potency is given here. Unmarked numbers belong to inactive results. Calls of active or inactive are those of the source. The call rests on the fitted dose curve.
Potency means the concentration at half of the fitted maximal effect.

Acetylcholinesterase (Homo sapiens), sequence (P22303 whole entry, looked up): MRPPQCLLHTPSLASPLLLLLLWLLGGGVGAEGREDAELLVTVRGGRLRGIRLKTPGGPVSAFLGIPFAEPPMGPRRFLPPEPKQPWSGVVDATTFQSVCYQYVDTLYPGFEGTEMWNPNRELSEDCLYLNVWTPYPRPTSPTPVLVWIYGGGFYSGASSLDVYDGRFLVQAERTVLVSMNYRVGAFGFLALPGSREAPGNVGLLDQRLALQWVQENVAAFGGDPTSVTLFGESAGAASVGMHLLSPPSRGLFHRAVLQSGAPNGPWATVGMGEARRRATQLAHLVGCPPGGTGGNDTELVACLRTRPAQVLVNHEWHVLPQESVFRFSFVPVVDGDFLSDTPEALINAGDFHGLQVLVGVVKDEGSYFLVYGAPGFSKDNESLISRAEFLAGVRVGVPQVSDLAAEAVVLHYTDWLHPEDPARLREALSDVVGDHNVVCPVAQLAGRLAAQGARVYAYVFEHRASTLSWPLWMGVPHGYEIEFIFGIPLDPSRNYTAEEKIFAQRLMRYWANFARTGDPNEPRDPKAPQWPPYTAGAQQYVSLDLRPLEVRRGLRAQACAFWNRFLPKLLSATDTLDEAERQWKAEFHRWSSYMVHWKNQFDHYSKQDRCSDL

This assay addresses Acetylcholinesterase (Homo sapiens) (UniProt P22303). The experiment in a line: Acetylcholinesterase (AChE) small molecule antagonists: colormetric cell-based qHTS assay (AID 1347395). Further: nearly all actives have a fitted effect of over 30% in size. To be noted: SH-SY5Y cells AChE activity, colorimetric (Ellman); series mostly up to 115 µM. An excerpt: National Center for Advancing Translational Sciences [NCATS]
Division of Preclinical Innovation [DPI]
U.S. Environmental Protection Agency [EPA]
National Institutes of Environmental Health Sciences [NIEHS]
National Toxicology Program [NTP]
U.S. Food and Drug Administration [FDA]
Acetylcholinesterase (AChE) is the primary cholinesterase in the body that hydrolyzes a key neurotransmitter, acetylcholine. Inhibition of AChE activity can lead to neurotoxicity. The known inhibitors include organophosphorous pesticides (OP), chemical warfare agents, drugs, and various phytochemicals.
A homogenous cell-based assay using the Amplite Colormetric acetylcholinesterase assay kit (AAT Bioquest, Sunnyvale, CA) was used to evaluate the chemicals in the Tox21 10K library that inhibit AChE activity. The assay uses 5, 5-dithiobis-(2-nitrobenzoic acid) (DTNB) to quantify the thiocholine produced from the hydrolysis of acetylthiocholine by AChE from the SH-SY5Y cells.
Tox21 Assay Protocol Summary:
For the cell-based AChE assay, 2,000 SH-SY5Y cells in 4 uL/well were dispensed into black, clear-bottom 1536-well plates using a Multidrop Combi dispenser (Thermo Scientific, MA). The assay plates were incubated overnight at 37 C to allow cells to attach to the wells, followed by the transfer of 23 nL of compound or DMSO (vehicle control) by a Pintool Station (Wako Automation, CA). The plates were incubated for 30 min at 37 C and 5% CO2, followed by the addition of 4 uL of detection cocktail solution (DTNB, acetylthiocholine) into each well using a Flying Reagent Dispenser (Beckman Coulter, CA) and then 90 min incubation at 37 C.
In general terms: Quantitative high-throughput screening tests each substance at several concentrations.
For `Oc1ccc(Cl)cc1C1CCCC1`, the Potency result was “inactive”. Regarding `Cc1cc(=O)c2c(O)c3c(O)cc(=O)c4c3c3c(cc(O)c1c23)C(C)(C)C=4O`, the activity, negative = inhibition is 0.337% [at 23.6 µM]. For the compound `Cc1cc(C)c(O)c(C(C)(C)C)c1`, the Potency result was “inactive”. On the same count and under the same terms, the entry for `C[C@@H](c1ncncc1F)C(O)(Cn1cncn1)c1ccc(F)cc1F` (stereo not given in full) is “inactive”; for `C#C[C@]1(OC(C)=O)CC[C@H]2[C@@H]3CCC4=C/C(=N/O)CC[C@@H]4[C@H]3CC[C@@]21CC` it is “inactive”. Same read-out and setting: the entry for `O=C1CC2(CCCC2)CC(=O)N1` is “inactive”. Still for that read-out and setting: the entry for `C=CCN(CC=C)CC=C` is “inactive”; for `CC(C)(C)C1(CCc2ccc(Cl)cc2)CO1` (stereo not given) it is “inactive”; for `CNCc1cc(F)ccc1Oc1ccc(Cl)c(Cl)c1` it is “inactive”. In the case of `CCCCCCOC(=O)CCCCC(=O)OCCCCCC`, the Potency entry is “inactive”. Still for that read-out and setting: the entry for `N=C1C=CC(=C(c2ccc(N)cc2)c2ccc(N)cc2)C=C1` is “inactive”. Take `CCCCCCCCCCCCS(=O)(=O)Cl`: the activity, negative = inhibition is -0.822% [at 23.6 µM]. For `CC(=O)Oc1cc2c(s1)CCN(C(C(=O)C1CC1)c1ccccc1F)C2` (stereo not given), the Potency entry is “inactive”. The same measure, in the same setting: in the case of `CC=O` it was 41.8 µM (active); in that of `COC(=O)c1cc(Cl)ccc1OC`, “inactive”. Still for that read-out and setting: in the case of `N#CC1(N)CCCCC1` it was “inactive”; in that of `Cc1occc(=O)c1OC(=O)C(C)C`, “inactive”. On the same count and under the same terms, in the case of `CC1COc2ccccc2N1` (stereo not given) it was “inactive”; in that of `OCc1c[nH]c2ccccc12`, “inactive”; in that of `CC1=CCC2C(C1)C2(C)C` (stereo not given), “inactive”. For the compound `OCC(F)(F)F`, the Potency entry was “inactive”. Same read-out and setting: in the case of `C=CCSCC1Nc2cc(Cl)c(S(N)(=O)=O)cc2S(=O)(=O)N1` (stereo not given) it was “inactive”. On the same count and under the same terms, in the case of `C[C@H]1O[C@@H](O[C@H]2CC[C@@]3(C)[C@H](CC[C@@H]4[C@@H]3C[C@@H](O)[C@]3(C)[C@@H](C5=CC(=O)OC5)CC[C@]43O)C2)C[C@H](O)[C@@H]1O[C@H]1C[C@H](O)[C@H](O[C@H]2C[C@H](O)[C@H](O[C@@H]3O[C@H](CO)[C@@H](O)[C@H](O)[C@H]3O)[C@@H](C)O2)[C@@H](C)O1` it was “inactive”; in that of `CC(=O)CCc1ccc(O)cc1`, “inactive”. Consider `O=S(=O)(O)c1cc(S(=O)(=O)O)c2ccc3c(S(=O)(=O)O)cc(S(=O)(=O)O)c4ccc1c2c43`, for which the activity, negative = inhibition is -7.76% [at 23.6 µM]. As for `CC(O)CCCCn1c(=O)c2c(ncn2C)n(C)c1=O` (stereo not given), the Potency result was “inactive”. On the same count and under the same terms, in the case of `CCCC(C)C(O)CC` (stereo not given) it was “inactive”; in that of `CCCCOc1ccc(C(=O)CCN2CCCCC2)cc1`, 12.3 µM (active); in that of `ON=C1CCCC1`, “inactive”. On the same count and under the same terms, in the case of `CCOC(=O)C(C)(C)C` it was “inactive”; in that of `O=S1OCCO1`, “inactive”. Same read-out and setting: the entry for `CC(CO)CO` is “inactive”. On to `CCOC(=O)[C@H](CCc1ccccc1)N[C@H]1CS[C@H](c2cccs2)CN(CC(=O)O)C1=O`, for which the Potency result is “inactive”. Consider `O=c1[nH]c(=O)n([C@H]2C[C@H](O)[C@@H](CO)O2)cc1I`, for which the Potency entry is “inactive”. The same measure, in the same setting: the entry for `Clc1cc(Cl)cc(Cl)c1` is “inactive”; for `O=C(CO)[C@@H](O)[C@H](O)[C@@H](O)CO` it is “inactive”. The same measure, in the same setting: in the case of `Nc1ccc(F)c([N+](=O)[O-])c1` it was “inactive”. For the compound `O=C(O)c1cccc(Cl)n1`, the Potency entry was “inactive”. With `CC(=O)N[C@@H](CC(C)C)C(=O)O`, the Potency entry is “inactive”. Same read-out and setting: in the case of `CCN(CC)c1ccc2c(c1)Oc1cc(N(CC)CC)ccc1C21OC(=O)c2ccccc21` it was “inactive”.
